In PubChem BioAssay (Tox21):
Inconclusive results are not listed. Calls of active or inactive are those of the source. The call rests on the fitted dose curve; in most records, active means well fitted curve in the direction sought with a large enough effect in the repeat runs; inconclusive means weak or mixed curves; inactive means no such curve, though single readings can be large; an effect the other way counts as inactive or inconclusive.

How the values were obtained:
[1] = qHTS RealTime-Glo MT Cell Viability Assay in HEK293 cells - 16 hour (AID 1224872); further: top concentration of the series differs between compounds; nearly all actives have a fitted effect of over 50% in size
In short: (§1)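 Homogeneous bioluminescent viability format in HEK293 cells (600 cells/well). Following 5 h at 37 C/5% CO2, 23 nL compound was pintooled; the signal was measured repeatedly during 40 h incubation.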

[2] = qHTS RealTime-Glo MT Cell Viability Assay in HepG2 cells - 8 hour (AID 1224873); further: nearly all actives have a fitted effect of over 55% in size; further: potency means the concentration at half of the fitted maximal effect
In short: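 HepG2 cells mixed with RealTime-Glo MT reagents (NanoLuc plus cell-permeant prosubstrate) were seeded at 600 cells/well, incubated 5 h at 37 C/5% CO2, then pinned with compounds in DMSO; nonlytic luminescence tracked viability during 40 h treatment.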

[3] = qHTS RealTime-Glo MT Cell Viability Assay in HEK293 cells - 40 hour (AID 1224874); settings: RealTime-Glo luminescence; max response: active compounds read low; further: nearly all actives have a fitted effect of over 50% in size; further: potency means the concentration at half of the fitted maximal effect
In short: (§2)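 Nonlytic bioluminescent viability monitoring. HEK293 at 600 cells/well with reagent; 5 h settle; compound transfer by pintool; plates held at 37 C and read at set time points.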

[4] = A CellTox Green Cytotoxicity Assay to monitor cytotoxicity in HepG2 cells - 16 hour (AID 1224876); further: nearly all actives have a fitted effect of over 45% in size
In short: (§3)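 Real-time, homogeneous cytotoxicity readout: dead-cell DNA staining by CellTox Green in HepG2 monolayers, fluorescence measured at timed intervals up to 40 h of continuous compound exposure.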

[5] = qHTS RealTime-Glo MT Cell Viability Assay in HepG2 cells - 32 hour (AID 1224877); further: nearly all actives have a fitted effect of over 55% in size
In short: (§4)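 Cell number in HepG2 cultures estimated from NanoLuc luminescence generated by metabolic reduction of a prosubstrate by living cells. The homogeneous, nonlytic format allowed repeated reads at 0, 8, 16, 24, 32 and 40 h of compound exposure.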

[6] = A CellTox Green Cytotoxicity Assay to monitor cytotoxicity in HepG2 cells - 24 hour (AID 1224878); further: nearly all actives have a fitted effect of over 45% in size; further: potency means the concentration at half of the fitted maximal effect
In short: as §3

[7] = qHTS RealTime-Glo MT Cell Viability Assay in HEK293 cells - 0 hour (AID 1224880); further: top concentration of the series differs between compounds; nearly all actives have a fitted effect of over 45% in size
In short: as §2

[8] = A CellTox Green Cytotoxicity Assay to monitor cytotoxicity in HEK293 cells - 32 hour (AID 1224881); further: nearly all actives have a fitted effect of over 40% in size
In short: (§5)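 Cytotoxicity was tracked continuously in HEK293 cells by a DNA-binding dye excluded from viable cells. Compounds were transferred in DMSO 5 h after seeding; fluorescence was recorded at intervals up to 40 h.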

[9] = A CellTox Green Cytotoxicity Assay to monitor cytotoxicity in HepG2 cells - 0 hour (AID 1224882); further: nearly all actives have a fitted effect of over 35% in size
In short: as §3

[10] = A CellTox Green Cytotoxicity Assay to monitor cytotoxicity in HepG2 cells - 32 hour (AID 1224883); further: nearly all actives have a fitted effect of over 50% in size; further: potency means the concentration at half of the fitted maximal effect
In short: as §3

[11] = A CellTox Green Cytotoxicity Assay to monitor cytotoxicity in HEK293 cells - 8 hour (AID 1224884); further: nearly all actives have a fitted effect of over 35% in size
In short: as §5

[12] = qHTS RealTime-Glo MT Cell Viability Assay in HepG2 cells - 16 hour (AID 1224885); further: nearly all actives have a fitted effect of over 50% in size; further: potency means the concentration at half of the fitted maximal effect
In short: as §4

[13] = qHTS RealTime-Glo MT Cell Viability Assay in HEK293 cells - 8 hour (AID 1224887)
In short: as §2

[14] = A CellTox Green Cytotoxicity Assay to monitor cytotoxicity in HEK293 cells - 16 hour (AID 1224888); further: nearly all actives have a fitted effect of over 35% in size
In short: as §5

[15] = qHTS RealTime-Glo MT Cell Viability Assay in HepG2 cells - 0 hour (AID 1224889); further: nearly all actives have a fitted effect of over 50% in size; further: potency means the concentration at half of the fitted maximal effect
In short: as §4

[16] = A CellTox Green Cytotoxicity Assay to monitor cytotoxicity in HepG2 cells - 8 hour (AID 1224890); further: nearly all actives have a fitted effect of over 45% in size
In short: as §3

[17] = qHTS assay to identify small molecule antagonists of the estrogen receptor alpha (ER-alpha) signaling pathway using the BG1 cell line in the presence of 0.1 nM 17-beta-estradiol - cell viability counter screen (AID 1259241); further: nearly all actives have a fitted effect of over 40% in size
In short: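 VM7Luc4E2 cells (endogenous full-length ER-alpha, 4xERE-luciferase), cultured 5 days in charcoal-stripped serum, exposed to compounds with 0.1 nM 17beta-estradiol (final) for 22 hr at 37C. Viability read in same wells as live-cell protease fluorescence after 30 min.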

[18] = A CellTox Green Cytotoxicity Assay to monitor cytotoxicity in HEK293 cells - 24 hour (AID 1224875)
In short: as §5

[19] = A CellTox Green Cytotoxicity Assay to monitor cytotoxicity in HepG2 cells - 40 hour (AID 1224879); further: nearly all actives have a fitted effect of over 40% in size; further: potency means the concentration at half of the fitted maximal effect
In short: as §3

[20] = qHTS RealTime-Glo MT Cell Viability Assay in HEK293 cells - 24 hour (AID 1224886)
In short: as §1
On the % scale 0 is the no-effect control and ±100 the full control effect.

COC(=O)c1cc(Cl)ccc1NS(=O)(=O)C(F)(F)F
inactive: Potency [1] | Potency [2] | max response [3] 2.62% | Potency [4] | Potency [5] | Potency [6] | Potency [7] | Potency [8] | Potency [9] | Potency [10] | Potency [11] | Potency [12] | Potency [13] | Potency [14] | Potency [15] | Potency [16] | Potency [17]

CO[C@@]12[C@H](COC(N)=O)C3=C(C(=O)C(C)=C(N)C3=O)N1C[C@@H]1N[C@@H]12
active: Potency [2] 1.34 µM | Potency [3] 0.674 µM | Potency [6] 8.49 µM | Potency [19] 6.74 µM | Potency [10] 8.49 µM | Potency [12] 3.38 µM
inactive: Potency [1] | Potency [18] | Potency [7] | Potency [8] | Potency [9] | Potency [11] | Potency [13] | Potency [14] | Potency [15] | Potency [16]

C[N+](C)(C)CCOC(N)=O
inactive: Potency [1] | Potency [2] | max response [3] 0.438% | Potency [4] | Potency [5] | Potency [6] | Potency [19] | Potency [7] | Potency [8] | Potency [9] | Potency [10] | Potency [11] | Potency [12] | Potency [13] | Potency [14] | Potency [15] | Potency [16]

O=C(CS)OCCOC(=O)CS
inactive: Potency [1] | Potency [2] | max response [3] 0.141% | Potency [4] | Potency [5] | Potency [6] | Potency [19] | Potency [7] | Potency [8] | Potency [9] | Potency [10] | Potency [11] | Potency [12] | Potency [20] | Potency [14] | Potency [15] | Potency [16] | Potency [17]

O=S1OCCO1
inactive: Potency [1] | Potency [2] | max response [3] 21% | Potency [4] | Potency [5] | Potency [6] | Potency [19] | Potency [7] | Potency [8] | Potency [9] | Potency [10] | Potency [11] | Potency [12] | Potency [13] | Potency [14] | Potency [15] | Potency [16] | Potency [17]

CC(=N\O)/C(C)=N/O
inactive: Potency [1] | Potency [2] | max response [3] -18.2% | Potency [4] | Potency [5] | Potency [6] | Potency [19] | Potency [7] | Potency [8] | Potency [9] | Potency [10] | Potency [11] | Potency [12] | Potency [14] | Potency [15] | Potency [16]

CC(C)OCC1CO1 (stereo unspecified)
inactive: Potency [1] | Potency [2] | max response [3] 11.5% | Potency [4] | Potency [6] | Potency [19] | Potency [7] | Potency [8] | Potency [9] | Potency [10] | Potency [11] | Potency [12] | Potency [20] | Potency [13] | Potency [14] | Potency [15] | Potency [16] | Potency [17]

C/C=C/C=C/CCCCCCCO
inactive: Potency [1] | Potency [2] | max response [3] -18.5% | Potency [18] | Potency [5] | Potency [6] | Potency [7] | Potency [9] | Potency [10] | Potency [11] | Potency [12] | Potency [14] | Potency [16] | Potency [17]
active: Potency [15] 13.8 µM

CCCCCCCC/C=C\CCCCCCCC(=O)OC
inactive: Potency [1] | Potency [2] | max response [3] 5.42% | Potency [4] | Potency [5] | Potency [6] | Potency [19] | Potency [7] | Potency [9] | Potency [10] | Potency [11] | Potency [12] | Potency [20] | Potency [13] | Potency [14] | Potency [15] | Potency [16] | Potency [17]

CN1Cc2cc(C(=O)N3CCC(C4CCNCC4)CC3)ccc2N[C@@H](CC(=O)O)C1=O
inactive: Potency [1] | Potency [2] | max response [3] 0.441% | Potency [18] | Potency [5] | Potency [6] | Potency [7] | Potency [9] | Potency [10] | Potency [11] | Potency [12] | Potency [20] | Potency [13] | Potency [14] | Potency [15] | Potency [16] | Potency [17]

CC#N
inactive: Potency [1] | Potency [2] | max response [3] 1.57% | Potency [18] | Potency [6] | Potency [19] | Potency [7] | Potency [8] | Potency [9] | Potency [10] | Potency [11] | Potency [12] | Potency [20] | Potency [14] | Potency [15] | Potency [16] | Potency [17]

CN1C(=O)CC(C)(c2ccccc2)C1=O (stereo unspecified)
inactive: Potency [1] | Potency [2] | max response [3] -3.29% | Potency [4] | Potency [5] | Potency [6] | Potency [19] | Potency [7] | Potency [8] | Potency [9] | Potency [10] | Potency [11] | Potency [12] | Potency [20] | Potency [13] | Potency [14] | Potency [15] | Potency [16] | Potency [17]

O=C1NCCN1
inactive: Potency [1] | Potency [2] | max response [3] 4.04% | Potency [4] | Potency [5] | Potency [6] | Potency [19] | Potency [7] | Potency [9] | Potency [10] | Potency [11] | Potency [12] | Potency [20] | Potency [13] | Potency [15] | Potency [16] | Potency [17]

Fc1c(F)c(F)c(Br)c(F)c1F
inactive: Potency [1] | Potency [2] | max response [3] 0.266% | Potency [4] | Potency [5] | Potency [6] | Potency [19] | Potency [7] | Potency [8] | Potency [9] | Potency [10] | Potency [11] | Potency [12] | Potency [20] | Potency [13] | Potency [14] | Potency [15] | Potency [16]
